Several values for one entry are separate records, joined by “and”; a condition that tells them apart may be missing. Equal values may be shown once.
molecular target: Apelin receptor (Homo sapiens) (UniProt P35414); experiment: APJ beta-arrestin recruitment blockade alongside CXCR6 – cell-based, DiscoveRx, panel, CHO-K1, counter-screen for CXCR6 antagonist project, SAR follow-up (AID 651598); details: CHO-K1 PathHunter beta-arrestin luminescence, antagonist mode; run 4, at 80 µM (top of the series)
Sequence (P35414 whole entry, looked up): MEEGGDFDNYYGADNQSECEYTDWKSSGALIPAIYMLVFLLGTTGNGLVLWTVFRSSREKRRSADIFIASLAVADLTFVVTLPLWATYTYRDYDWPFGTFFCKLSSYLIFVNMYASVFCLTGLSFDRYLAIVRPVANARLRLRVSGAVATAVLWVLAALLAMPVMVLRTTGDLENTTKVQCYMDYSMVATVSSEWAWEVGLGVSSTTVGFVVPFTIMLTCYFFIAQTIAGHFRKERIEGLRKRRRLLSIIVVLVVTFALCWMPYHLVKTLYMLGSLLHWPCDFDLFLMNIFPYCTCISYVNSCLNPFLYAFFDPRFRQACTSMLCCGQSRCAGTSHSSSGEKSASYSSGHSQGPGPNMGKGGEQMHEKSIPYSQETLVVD

Row | SMILES | inhibition
1 | COc1cc(C(=O)NC2CCN(CC(=O)Nc3ccccc3)CC2)cc(OC)c1OC | -1.54%
2 | COc1cc(C(=O)NC2CC3CCC(C2)N3CC(=O)Nc2ccccc2)cc(OC)c1OC (stereo not drawn) | -13.5% and 16.7%
3 | COc1cc(C(=O)NC2CC3CCCC(C2)N3CC(=O)Nc2ccccc2)cc(OC)c1OC (stereo not drawn) | 17% and 11.6% and 7.8%

Reference: PubChem BioAssay AID651598 (Sanford-Burnham Center for Chemical Genomics, 2012)
